Reference: PubChem BioAssay (NCI)
About 83,000 compounds went through this panel and 20% of them were active in at least one assay; those are over-represented in the sample as a whole.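 Each cell line was grown in a 96-well plate and treated with one concentration of compound for 48 hours. Values below 10 were considered active.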 Values without a mark were called inactive. The source made the active and inactive calls.

System: SN12C renal
Test: NCI-60 one-dose screen, 48 h (100 = growth as untreated, 0 = no growth, -100 = all killed)
Conditions: 10 µM unless noted
Method: Growth inhibition of the SN12C human tumor cell line is measured as a screen for anti-cancer activity. Cells are grown in 96 well plates and exposed to the test compound for 48 hours. Compounds are tested at a single concentration, which is 10^-5 M for most compounds. The reported endpoint is percent growth (GI% or GIPRCNT), where numbers from 0 - 100% represent growth inhibition, and numbers from -100% - 0 represent cell death. For example, a value of 40 represents 60% growth inhibition. A value of 0 means no net growth occurred over the course of the experiment. A value of -40 indicates 40% of cells at the beginning of the experiment died by the end of the experiment. A value of -100 means all cells are dead at the end of the experiment.
NCI-60 Human Tumor Cell Lines Screen was performed using the standard one-dose NCI protocol, which is described in more detail at https://dtp.cancer.gov/discovery_development/nci-60/default.htm.
Compounds with GIPRCNT values below 10 were considered active. Activity score was based on GIPRCNT using the following formula: […]
Score is 0 for GIPRCNT values of 100 or above, 50 for GIPRCNT values of 0, and 100 for GIPRCNT values of -100.

| Structure (SMILES) | growth |
| --- | --- |
| C=Cc1cnc(Nc2ccc(OC)cc2)nc1NCCCNC(=O)C1CCC1 | 20.6% |
| COc1cccc(/C=N/NC(=O)c2ccccc2N2CCCC2)c1O | 78.8% |
| O=C1c2ccccc2C(=O)C1c1ccc(Br)cc1 | 95.3% |
| COc1ccc2nc(Cl)c(/C=C3\CC(c4ccccc4)=NN(c4ccccc4)C3=O)cc2c1 | 72.3% |
| COCCn1cc(-c2csc(-c3c[nH]c4ccc(Br)cc34)n2)c2cccnc21 | 51.2% |
| CCC1S/C(=N\N=C(\C)c2cc3cc(Cl)ccc3o2)N(c2ccccc2)C1=O (stereo not given) | 118% |
| CCCCNc1cc(-c2cn[nH]c2-c2cc(C)cc(OC)c2)nc(-c2cccnc2)n1 | 95.3% |
| COc1cc(/C=C2\CN(S(=O)(=O)c3ccccc3)C/C(=C\c3cc(CN4CCCCC4)c(O)c(OC)c3)C2=O)cc(CN2CCCCC2)c1O | -42.4% (active) |
| CN1C(=O)/C(=C/c2ccc(C(=O)Nc3ncc(Cc4cccc(Cl)c4)s3)cc2)SC1=S | 84.2% |
| Cc1nnc(-c2ccc3c(c2)nc(/C=C/c2ccccc2)n3C2CCCCC2)o1 | 90.1% |
| CC1CCN(C(=S)SCC(=O)NC(=O)c2ccccc2)CC1 | 109% |
| CCN(CC)CCN1C(=O)c2c(c(C)c3c(oc4ccc(OC)cc43)c2C)C1=O | 92.6% |
| Cc1ccc(/C=C/C(=O)c2ccc(-n3cc(CN4CCN(c5cc6c(cc5F)c(=O)c(C(=O)O)cn6C5CC5)CC4)nn3)cc2)cc1 | 67.7% |
| CCN1C(=O)N(CC)C2C1NC(=S)N2/N=C/c1ccc(C(F)(F)F)cc1 (stereo not given) | 82.4% |
| COc1cccc(-c2cc(-c3cccc(Cl)c3)c(C#N)c(=O)[nH]2)c1 | 85.2% |
| C=C1C(=O)O[C@H]2[C@H]1CC/C(COC(=O)/C=C\C(=O)NCc1ccc(Cn3c(=O)sn(CCCl)c3=O)cc1)=C\CC[C@@]1(C)O[C@@H]21 | 89.9% |
| Cc1n[nH]c2ccc(Br)cc2c1=O | 106% |
| CN(C)CCCC1(c2ccc(F)cc2)OCc2cc(-c3ccc4cc[nH]c4c3)ccc21 (stereo not given) | 58.6% |
| O=C1/C(=C/c2ccccc2F)CN(C(=O)C(Cl)Cl)C/C1=C\c1ccccc1F | -79.9% (active) |
| CCOC(=O)c1c(C)nc2ccccc2c1/C=C/c1ccccc1 | 88.3% |

| Structure (SMILES) | growth |
| --- | --- |
| O=C(NNc1cnccn1)c1nc2cc(F)ccc2n2cccc12 | 13.5% |
| O=c1c2ccccc2c(=O)c2c1sc1c(=O)c3ccc(O)cc3c(=O)c12 | -88.2% (active) |
| O=C(CN1CCCCCC1)Nc1nc2ccc(NCc3ccc(Cl)cc3)cc2s1 | 95.5% |
| O=C(Nc1ccc(Br)cc1)C1=NCCCCN1 | 94.7% |
| O=C(Cc1ccc(NC(=O)c2cccc(Cl)c2)cc1)NCc1ccccc1 | 58.1% |
| Cc1ccc2nc(/C(C#N)=C(/CCCO)NC(Cc3ccccc3)C(=O)OCc3ccccc3)[nH]c(=O)c2c1 (stereo not given) | 103% |
| Nc1ccc(-c2csc(-n3[nH]c(=O)ccc3=O)n2)cc1 | 103% |
| CN1CCN(c2ccc3nc4c(nc3c2C(F)(F)F)C(=O)c2ncccc2C4=O)CC1 | -95.4% (active) |
| C=C1C(=O)O[C@H]2[C@H]1CC/C(COC(=O)NCc1ccc(Cn3c(=O)sn(-c4ccc(C#N)cc4)c3=O)cc1)=C\CC[C@@]1(C)O[C@@H]21 | 50.3% |
| Cc1ccc(CNc2ccc3nc(CCC(C)C)[nH]c3c2)cc1 | 85.9% |
| CC1CCN(C(=O)CCCl)c2ccccc21 (stereo not given) | 99.7% |
| CCCCCCCCCCCCCCCCCCOc1ccccc1CC(=O)NCC[N+]1(C)CCCCC1 | 33% |
| C=C(C)[C@@H]1CC[C@]2(COC(C)=O)CC[C@]3(C)[C@H](CC[C@@H]4[C@@]5(C)CCCN(C(C)=O)C(C)(C)[C@@H]5CC[C@]43C)[C@@H]12 | 67.5% |
| Cc1c(Cl)cccc1C(=O)Nc1nc2c(s1)CN(C(=O)c1ccc(C(F)(F)F)cc1)CC2 | 30% |
| CNC(=O)c1cc(Oc2cccc3nc(NC(=O)Nc4cc(C(F)(F)F)ccc4Cl)ccc23)ccn1 | 93.5% |
| CC1(C)C(N)=Nc2cc(OCCCN3Cc4ccccc4C3)c(OCC3CC3)cc21 | 84.5% |
| N=c1c(S(=O)(=O)c2ccccc2)cc2c(=O)n3ccccc3nc2n1CC1CCCO1 (stereo not given) | 96.8% |
| CC1(C)OB(O)c2cc(-c3nc4ccc5[nH]ncc5c4c4c3CCCC4)ccc21 | 51.2% |
| COc1ccc(/C=C/C(=O)c2cc(OC)c(OC)c(OC)c2)cc1OCC(=O)Nc1nc2ccc(OC(F)(F)F)cc2s1 | 19.1% |
| O=C1/C=C/[C@@H](O)[C@@H]2C[C@@H](O)C[C@H]2/C=C/CCC[C@H](CCO)O1 | 10.5% |
